Test results: PMC7862700, “An all-to-all approach to the identification of sequence-specific readers for epigenetic DNA modifications on cytosine”

What was measured:
Test in all cases: DAPPL (digital affinity profiling via proximity ligation, sequencing); 10 mM Tris-HCl pH 7.5, 50 mM NaCl, 1 mM DTT, 4% glycerol, room temperature, 30 min; GST-TFs on glutathione beads, 16-mer random dsDNA library, 0.1% formaldehyde crosslink after washing; high values mean tight binding
Conditions in all cases: protein: recombinant; tags: N-terminal GST; dsDNA, one strand shown
ERF = target: T1, ERF (Homo sapiens, UniProt P50548 1-548)
T1 sequence: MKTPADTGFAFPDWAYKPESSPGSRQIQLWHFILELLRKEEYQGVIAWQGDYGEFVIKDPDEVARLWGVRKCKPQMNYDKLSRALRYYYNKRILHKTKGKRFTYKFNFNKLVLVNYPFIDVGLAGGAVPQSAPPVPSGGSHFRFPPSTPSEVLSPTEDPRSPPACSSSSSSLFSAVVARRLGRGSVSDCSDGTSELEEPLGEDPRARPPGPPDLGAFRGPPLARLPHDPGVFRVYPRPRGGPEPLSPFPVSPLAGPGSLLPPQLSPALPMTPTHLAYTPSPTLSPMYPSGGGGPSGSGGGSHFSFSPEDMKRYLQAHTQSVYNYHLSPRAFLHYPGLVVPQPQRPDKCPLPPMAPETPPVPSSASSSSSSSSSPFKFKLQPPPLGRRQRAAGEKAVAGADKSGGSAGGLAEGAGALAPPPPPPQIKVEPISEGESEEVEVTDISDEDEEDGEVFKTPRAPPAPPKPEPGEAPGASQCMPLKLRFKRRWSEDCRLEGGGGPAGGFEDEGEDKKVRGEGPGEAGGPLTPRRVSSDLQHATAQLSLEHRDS
Outline: (§1)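 Yeast served to express human transcription factors as GST fusions, which were then captured on glutathione beads and labelled with DNA barcodes. Pooled with a tag-only sample, they were incubated with 200 nmole of a 16-mer random double-stranded DNA library for 30 min at room temperature in Tris/NaCl/DTT/glycerol buffer, washed, crosslinked with 0.1% formaldehyde, ligated by proximity, amplified by PCR and sequenced. Dividing each hexamer's read frequency for a factor by its frequency for the tag-only sample gives the binding signal.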

ETV3L = target: T2, ETV3L (Homo sapiens, UniProt Q6ZN32 1-361)
T2 sequence: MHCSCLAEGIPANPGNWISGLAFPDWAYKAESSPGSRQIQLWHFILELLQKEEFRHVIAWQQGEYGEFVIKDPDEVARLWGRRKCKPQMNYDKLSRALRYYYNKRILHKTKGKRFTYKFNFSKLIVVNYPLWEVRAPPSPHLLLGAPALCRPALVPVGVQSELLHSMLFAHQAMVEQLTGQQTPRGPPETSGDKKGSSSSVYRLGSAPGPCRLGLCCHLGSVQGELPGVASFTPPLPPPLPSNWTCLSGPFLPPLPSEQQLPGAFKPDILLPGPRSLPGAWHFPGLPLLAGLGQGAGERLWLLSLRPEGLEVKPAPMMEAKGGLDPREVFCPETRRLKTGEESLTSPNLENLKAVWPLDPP
Outline: as §1

ETS2 = target: T3, ETS2 (Homo sapiens, UniProt P15036 1-469)
T3 sequence: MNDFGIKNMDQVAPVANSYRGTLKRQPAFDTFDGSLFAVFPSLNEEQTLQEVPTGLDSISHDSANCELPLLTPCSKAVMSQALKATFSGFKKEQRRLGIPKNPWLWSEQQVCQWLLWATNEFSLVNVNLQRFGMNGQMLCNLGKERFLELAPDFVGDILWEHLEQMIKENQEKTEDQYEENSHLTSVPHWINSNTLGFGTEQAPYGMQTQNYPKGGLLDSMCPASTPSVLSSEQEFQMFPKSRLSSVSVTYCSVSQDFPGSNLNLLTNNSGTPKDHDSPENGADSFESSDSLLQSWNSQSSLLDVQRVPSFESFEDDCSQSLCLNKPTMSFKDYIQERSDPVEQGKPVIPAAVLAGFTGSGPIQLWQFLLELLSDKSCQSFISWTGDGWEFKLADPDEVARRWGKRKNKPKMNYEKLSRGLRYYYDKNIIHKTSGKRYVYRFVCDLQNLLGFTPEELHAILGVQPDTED
Outline: as §1

SPDEF = target: T4, SPDEF (Homo sapiens, UniProt O95238 1-335)
T4 sequence: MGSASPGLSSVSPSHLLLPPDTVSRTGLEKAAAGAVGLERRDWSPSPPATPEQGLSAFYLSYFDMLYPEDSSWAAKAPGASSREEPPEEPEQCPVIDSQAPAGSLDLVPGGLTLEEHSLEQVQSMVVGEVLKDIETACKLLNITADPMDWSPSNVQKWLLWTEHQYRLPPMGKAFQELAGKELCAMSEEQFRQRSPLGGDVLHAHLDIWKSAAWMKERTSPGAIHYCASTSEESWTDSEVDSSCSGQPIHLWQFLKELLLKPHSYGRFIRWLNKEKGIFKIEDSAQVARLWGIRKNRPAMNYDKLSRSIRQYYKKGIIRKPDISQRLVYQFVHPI
Outline: as §1

ETV7 = target: T5, ETV7 (Homo sapiens, UniProt Q9Y603 1-341)
T5 sequence: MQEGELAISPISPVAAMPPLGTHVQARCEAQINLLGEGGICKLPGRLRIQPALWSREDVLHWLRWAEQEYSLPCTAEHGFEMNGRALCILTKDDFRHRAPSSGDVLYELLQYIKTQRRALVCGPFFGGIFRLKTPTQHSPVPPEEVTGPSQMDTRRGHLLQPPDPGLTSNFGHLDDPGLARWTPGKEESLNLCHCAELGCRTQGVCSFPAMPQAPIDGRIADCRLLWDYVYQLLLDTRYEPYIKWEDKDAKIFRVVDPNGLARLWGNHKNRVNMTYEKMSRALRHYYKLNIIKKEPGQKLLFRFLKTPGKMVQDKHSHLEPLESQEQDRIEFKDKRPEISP
Outline: as §1

ELF5 = target: T6, ELF5 (Homo sapiens, UniProt Q9UKW6-2 1-255)
T6 sequence: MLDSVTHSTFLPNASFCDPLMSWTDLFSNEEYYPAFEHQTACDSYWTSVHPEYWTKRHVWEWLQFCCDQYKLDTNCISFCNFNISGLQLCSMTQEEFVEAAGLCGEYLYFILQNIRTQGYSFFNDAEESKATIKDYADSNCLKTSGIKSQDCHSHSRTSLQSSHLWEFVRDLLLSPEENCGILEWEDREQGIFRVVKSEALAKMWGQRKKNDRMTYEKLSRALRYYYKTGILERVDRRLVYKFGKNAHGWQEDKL
Outline: as §1

ETV3 = target: T7, ETV3 (Homo sapiens, UniProt P41162-2 1-143)
T7 sequence: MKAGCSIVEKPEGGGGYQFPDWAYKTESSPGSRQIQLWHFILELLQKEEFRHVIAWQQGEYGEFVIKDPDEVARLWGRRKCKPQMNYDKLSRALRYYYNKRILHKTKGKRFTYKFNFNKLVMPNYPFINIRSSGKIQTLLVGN
Outline: as §1

ETV6 = ETV6 (Homo sapiens, UniProt P41212 1-452)
Outline: as §1

Sequence of ETV6 (P41212 whole entry): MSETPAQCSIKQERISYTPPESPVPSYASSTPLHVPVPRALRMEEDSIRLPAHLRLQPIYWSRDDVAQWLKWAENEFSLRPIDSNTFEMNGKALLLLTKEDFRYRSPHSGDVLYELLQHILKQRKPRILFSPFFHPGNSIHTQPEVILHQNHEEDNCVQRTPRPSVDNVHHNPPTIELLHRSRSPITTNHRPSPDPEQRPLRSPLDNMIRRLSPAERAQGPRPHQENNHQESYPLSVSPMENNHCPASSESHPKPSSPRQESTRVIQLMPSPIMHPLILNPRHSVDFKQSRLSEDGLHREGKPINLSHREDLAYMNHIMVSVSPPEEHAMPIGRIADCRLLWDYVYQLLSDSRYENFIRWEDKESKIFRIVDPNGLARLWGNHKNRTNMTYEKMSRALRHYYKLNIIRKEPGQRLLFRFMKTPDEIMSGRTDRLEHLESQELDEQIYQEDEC

Sequence	binding signal (ERF)	binding signal (ETV3L)	binding signal (ETS2)	binding signal (SPDEF)	binding signal (ETV7)	binding signal (ELF5)	binding signal (ETV3)	binding signal (ETV6)
ACAGCT	1.24 fold enrichment (6-mer frequency, TF over GST control)	1.19 fold enrichment (6-mer frequency, TF over GST control)	1.12 fold enrichment (6-mer frequency, TF over GST control)	1.02 fold enrichment (6-mer frequency, TF over GST control)	1.21 fold enrichment (6-mer frequency, TF over GST control)	1.12 fold enrichment (6-mer frequency, TF over GST control)	1.14 fold enrichment (6-mer frequency, TF over GST control)	1.08 fold enrichment (6-mer frequency, TF over GST control)
CCGAAC	1.23 fold enrichment (6-mer frequency, TF over GST control)	1.27 fold enrichment (6-mer frequency, TF over GST control)	1.26 fold enrichment (6-mer frequency, TF over GST control)	1.28 fold enrichment (6-mer frequency, TF over GST control)	1.14 fold enrichment (6-mer frequency, TF over GST control)	1.21 fold enrichment (6-mer frequency, TF over GST control)	1.18 fold enrichment (6-mer frequency, TF over GST control)	1.28 fold enrichment (6-mer frequency, TF over GST control)
ACTATT	1.22 fold enrichment (6-mer frequency, TF over GST control)	1.27 fold enrichment (6-mer frequency, TF over GST control)	1.37 fold enrichment (6-mer frequency, TF over GST control)	1.13 fold enrichment (6-mer frequency, TF over GST control)	1.32 fold enrichment (6-mer frequency, TF over GST control)	1.29 fold enrichment (6-mer frequency, TF over GST control)	1.35 fold enrichment (6-mer frequency, TF over GST control)	1.43 fold enrichment (6-mer frequency, TF over GST control)
TGAACT	1.31 fold enrichment (6-mer frequency, TF over GST control)	1.23 fold enrichment (6-mer frequency, TF over GST control)	1.23 fold enrichment (6-mer frequency, TF over GST control)	1.16 fold enrichment (6-mer frequency, TF over GST control)	1.21 fold enrichment (6-mer frequency, TF over GST control)	1.23 fold enrichment (6-mer frequency, TF over GST control)	1.24 fold enrichment (6-mer frequency, TF over GST control)	1.22 fold enrichment (6-mer frequency, TF over GST control)
ATCCGC	1.71 fold enrichment (6-mer frequency, TF over GST control)	1.84 fold enrichment (6-mer frequency, TF over GST control)	1.89 fold enrichment (6-mer frequency, TF over GST control)	2.36 fold enrichment (6-mer frequency, TF over GST control)	1.79 fold enrichment (6-mer frequency, TF over GST control)	2.26 fold enrichment (6-mer frequency, TF over GST control)	1.92 fold enrichment (6-mer frequency, TF over GST control)	1.66 fold enrichment (6-mer frequency, TF over GST control)
AAAATC	1.17 fold enrichment (6-mer frequency, TF over GST control)	1.18 fold enrichment (6-mer frequency, TF over GST control)	1.14 fold enrichment (6-mer frequency, TF over GST control)	1.2 fold enrichment (6-mer frequency, TF over GST control)	1.16 fold enrichment (6-mer frequency, TF over GST control)	1.15 fold enrichment (6-mer frequency, TF over GST control)	1.13 fold enrichment (6-mer frequency, TF over GST control)	1.19 fold enrichment (6-mer frequency, TF over GST control)
AGCAAT	1.1 fold enrichment (6-mer frequency, TF over GST control)	1.03 fold enrichment (6-mer frequency, TF over GST control)	1.1 fold enrichment (6-mer frequency, TF over GST control)	1.04 fold enrichment (6-mer frequency, TF over GST control)	1.25 fold enrichment (6-mer frequency, TF over GST control)	1.08 fold enrichment (6-mer frequency, TF over GST control)	1.18 fold enrichment (6-mer frequency, TF over GST control)	1.14 fold enrichment (6-mer frequency, TF over GST control)
TCCTCG	1.48 fold enrichment (6-mer frequency, TF over GST control)	1.57 fold enrichment (6-mer frequency, TF over GST control)	1.35 fold enrichment (6-mer frequency, TF over GST control)	1.33 fold enrichment (6-mer frequency, TF over GST control)	1.49 fold enrichment (6-mer frequency, TF over GST control)	1.93 fold enrichment (6-mer frequency, TF over GST control)	1.5 fold enrichment (6-mer frequency, TF over GST control)	1.48 fold enrichment (6-mer frequency, TF over GST control)
TTCAGC	1.14 fold enrichment (6-mer frequency, TF over GST control)	1.21 fold enrichment (6-mer frequency, TF over GST control)	1.27 fold enrichment (6-mer frequency, TF over GST control)	1.12 fold enrichment (6-mer frequency, TF over GST control)	1.27 fold enrichment (6-mer frequency, TF over GST control)	1.16 fold enrichment (6-mer frequency, TF over GST control)	1.32 fold enrichment (6-mer frequency, TF over GST control)	1.2 fold enrichment (6-mer frequency, TF over GST control)
